Screening results deposited in PubChem BioAssay by National Center for Advancing Translational Sciences (NCATS).
Rows were chosen to be rich in hits. Some 10% of all compounds tested hit in one or more screens of this group.
JMJD2A Tudor inh = qHTS Assay for Inhibitors of JMJD2A-Tudor Domain; 390,000 tested, 4.4% active; Potency, µM (top dose mostly 114 µM), without a hit: at the top dose activity change, negative = inhibition, hits mostly inhibitors; Lysine-specific demethylase 4A (Homo sapiens), O75164; AlphaScreen JMJD2A-Tudor / H3K4me3 peptide binding; also: % is scaled to controls: 0 for no effect and ±100 for the full control effect; nearly all actives have a fitted effect of over 50% in size
GLS inh = qHTS for Inhibitors of Glutaminase (GLS); 410,000 tested, 0.21% active; GLS enzymatic activity, qHTS titration; Potency, µM (doses to about 45.5 µM), inactives show top-dose activity change, negative = inhibition, actives largely listed as inhibitors; also: % is scaled to controls: 0 for no effect and ±100 for the full control effect
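Enzyme dispensed in phosphate buffer (45 mM, pH 8.2, 0.02% Tween-20), compounds pinned in, then 1 mM L-glutamine solution and the glutamate oxidase–HRP–Amplex Red mix added; fluorescence read immediately and again after 30 min at room temperature.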
G9a block = qHTS Assay for Inhibitors of Histone Lysine Methyltransferase G9a; Histone-lysine N-methyltransferase EHMT2 (Homo sapiens), Q96KQ7; G9a H3K9 monomethylation, AlphaScreen, 2 h; Potency, µM (doses to about 102 µM), for the others: at the highest dose activity, negative = inhibition, hits mostly inhibitors; 350,000 tested, 8.8% active; AID 504332, 2011; also: % is scaled to controls: 0 for no effect and ±100 for the full control effect; nearly all actives have a fitted effect of over 75% in size
Target sequence (Q96KQ7 913-1193 limits assumed): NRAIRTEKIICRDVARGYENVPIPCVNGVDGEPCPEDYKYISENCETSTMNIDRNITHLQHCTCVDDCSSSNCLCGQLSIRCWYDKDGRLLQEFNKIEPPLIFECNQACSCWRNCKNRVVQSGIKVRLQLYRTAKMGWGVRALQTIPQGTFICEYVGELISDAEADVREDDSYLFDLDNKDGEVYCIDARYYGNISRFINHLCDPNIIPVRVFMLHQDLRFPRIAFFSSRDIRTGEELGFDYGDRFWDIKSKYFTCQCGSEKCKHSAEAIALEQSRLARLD
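AlphaScreen read-out: biotin-H3K9 peptide (500 nM) methylation by 20 nM enzyme with 20 uM SAM, 2 h at room temperature after 15 min compound preincubation; anti-monomethyl H3K9 antibody plus donor/acceptor beads, 10 min dark.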
BAZ2B block = qHTS Assay for Inhibitors of BAZ2B; Bromodomain adjacent to zinc finger domain protein 2B (Homo sapiens), Q9UIF8; AlphaScreen BAZ2B-H3K14Ac peptide displacement; Potency, µM (highest dose often 114 µM), inactives show top-dose activity change, negative = inhibition, actives largely listed as inhibitors; 360,000 tested, 4.4% active; also: % is scaled to controls: 0 for no effect and ±100 for the full control effect; nearly all actives have a fitted effect of over 60% in size
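Complex of BAZ2B and biotin-H3K14Ac (50 nM apiece) forms over 30 min at RT, then faces library compounds up to 110 uM for another 30 min; AlphaScreen beads added, 20 min dark incubation, luminescence read.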
HP1b chromo inh = HTS for Inhibitors of HP1-beta Chromodomain Interactions with Methylated Histone Tails; AlphaScreen HP1-beta / biotin-H3K9me3 peptide binding; 390,000 tested, 0.56% active; Potency, µM (highest dose often 114 µM), inactives show top-dose activity change, negative = inhibition, actives largely listed as inhibitors; also: nearly all actives have a fitted effect of over 70% in size
Target sequence (P83916 whole entry, looked up): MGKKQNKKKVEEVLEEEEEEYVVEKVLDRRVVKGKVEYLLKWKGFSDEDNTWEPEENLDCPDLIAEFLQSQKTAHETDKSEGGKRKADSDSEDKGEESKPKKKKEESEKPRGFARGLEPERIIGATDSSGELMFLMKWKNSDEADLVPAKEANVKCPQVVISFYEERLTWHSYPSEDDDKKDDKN
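Compound inhibition of the preformed complex between 50 nM HP1-beta and 50 nM biotinylated H3K9me3 peptide was read by AlphaScreen. Buffer was PBS pH 7.4 with 0.01% Tween-20. Incubations ran 30 min at room temperature, with 10 ug/mL donor/acceptor beads.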
The depositor's hits bear a star; ? = inconclusive; · = no result given; [ ] = another dose, or the depositor's remark. Calls follow the shape of the dose curve; as a rule, active = well fitted curve in the direction sought with a large enough effect; inconclusive = small, poorly fitted or top-dose-only effect, or another doubt; inactive = no such curve, though single readings can be large; an effect the other way counts as inactive or inconclusive. Potency is read from the fitted curve at half-maximal effect.

SMILES | JMJD2A Tudor inh | GLS inh | G9a block | BAZ2B block | HP1b chromo inh
CCOC(=O)c1cnc2c(C)cccc2c1Nc1ccc(N2CCOCC2)cc1 | · | · | 28.2µM* | 14.1µM* | ·
CCOc1ccc(NC(C)C(=O)N/N=C/c2cccs2)cc1 (stereo not given) | -35.6% | 5.6% | 44.7µM* | ? | -0.3%
COc1ccc(OC)c(C2C(C(C)=O)=C(O)C(=O)N2CCN2CCOCC2)c1 (stereo not given) | ? | -2.5% | ? | 13.2% | 18.3%
O=C(O)c1ccc(S(=O)(=O)N[C@H](Cc2ccccc2)C(=O)O)cc1 | 1.4% | · | · | · | ·
O=C(Nc1ccc(N2CCCC2)cc1)c1ccccc1[N+](=O)[O-] | -6.8% | 24.8% | 12.6µM* | -38.0% | 25.3%
Cc1nc2sccn2c1-c1nc(-c2cc3ccccc3o2)cs1 | 25.1µM* | -3.4% | 0.2%[59 µM] | ? | -12.1%
Cc1cc(C(F)(F)F)nc(SCCN2CCOCC2)c1C#N | -14.1% | 1.7% | 12.6µM* | 1.6% | 38.4%
COc1cc(/C=N/N=C(N)N)ccc1OCc1ccccc1Cl | ? | 5.8% | ? | -38.1% | -9.2%
O=C(NCCCN1CCCC1=O)c1ccc2c(=O)n(-c3ccccc3F)c(=S)[nH]c2c1 | ? | -14.0% | 25.1µM* | ? | 29.3%
O=[N+]([O-])c1ccc(NCc2ccccc2)nc1 | -14.9% | -3.2% | -5.6%[59 µM] | -29.7% | 15.5%
O=[N+]([O-])c1ccccc1CN1CCN(c2ncccn2)CC1 | 17.8µM* | -4.4% | ? | 50.1µM* | ?
CCN1CCc2nc(N)oc2CC1 | -7.9% | -8.5% | 23.8µM* | 6.2% | 47.1%
C/C=C/c1ccc(OCCCCOc2ccccc2C(C)=O)c(OC)c1 | -7.6% | 1.1% | 33.0%[59 µM] | 31.3% | 23.2%
COCCNC(=O)/C(C#N)=C/c1c(N2CCN(c3ccccc3)CC2)nc2c(C)cccn2c1=O | ? | 3.0% | ? | -38.7% | 4.0%
Cc1nn2c3c(cnc2c1-c1ccc(Cl)cc1)C(=O)CC(c1ccc(C(C)C)cc1)C3 (stereo not given) | 5.6% | -2.6% | 7.1%[59 µM] | -15.4% | 58.2%
CN(CC(=O)Nc1ccc(Cl)cc1)C(=O)CCc1nc2sc3c(c2c(=O)[nH]1)CCCC3 | -16.6% | 6.0% | 50.1µM* | -0.1% | 2.6%
COc1ccc(-c2nc(NC(=O)Cn3c(=O)oc4ccccc43)sc2C)cc1 | -20.1% | 4.3% | -8.2%[59 µM] | -12.7% | -5.8%
O=C(CCCCCNC(=O)c1ccccc1Br)N=Nc1c(O)[nH]c2ccccc12 | -29.3% | -2.0% | · | ? | 10.9%[57 µM]
COC(=O)c1cccc(C(=O)N2CCCC(C(=O)c3cccc(OC(C)C)c3)C2)c1 (stereo not given) | -9.7% | -2.7% | -7.2% | -7.4% | 33.5%
CCN(C(=O)CN1CCCc2ccccc21)c1c(N)n(Cc2ccccc2)c(=O)[nH]c1=O | · | · | 17.2%[59 µM] | 4.7% | ·
Cc1cccc2nc(-c3ccco3)c(Nc3ccc4c(c3)OCCO4)n12 | 56.2µM* | -1.6% | ? | 35.5µM* | ?
Cc1nn(-c2ccccc2)c(Cl)c1/C=C(\C#N)C(=O)NC(C)C | -16.0% | 4.8% | 2.6%[59 µM] | 9.1% | 24.7%
Cc1cccc(C(=O)N/N=C/c2ccccn2)c1 | ? | 0.8% | 15.8µM* | 2.9% | 6.6%
COc1cc(C(=O)NS(=O)(=O)c2ccccc2C)ccc1Cc1cn(C)c2ccc(NC(=O)OC3CCCC3)cc12 | · | 1.1% | ? | 50.1µM* | ·
CC(C)(C)c1ccc(OCCNCc2ccccc2)cc1 | 2.24µM* | 2.2% | 44.7µM* | -7.7% | ?
CC1CC(C)(C)CC2(C1)NC(=S)N(c1ccccc1)N2 (stereo not given) | -20.8% | 12.1% | 28.2µM* | -9.7% | 40.0%
C/C(=N\NC(=O)Cc1cccn1C)c1ccco1 | -14.5% | 2.9% | 3.1%[12.7 µM] | -16.3% | 32.9%
